Data on two compounds can be found in ChEMBL document CHEMBL1961873, “Compounds: GSK PKIS; Assays: Nanosyn kinase panel” (2012).

Assay [1] has as its target Protein kinase C gamma type (Homo sapiens) (UniProt P05129). The note with it: at 1 µM.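 Also: each value is an averaged percent inhibition of the enzyme.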
For assay [2], the target named is T1, Protein kinase C iota type (Homo sapiens) (UniProt P41743).
T1 sequence (whole entry): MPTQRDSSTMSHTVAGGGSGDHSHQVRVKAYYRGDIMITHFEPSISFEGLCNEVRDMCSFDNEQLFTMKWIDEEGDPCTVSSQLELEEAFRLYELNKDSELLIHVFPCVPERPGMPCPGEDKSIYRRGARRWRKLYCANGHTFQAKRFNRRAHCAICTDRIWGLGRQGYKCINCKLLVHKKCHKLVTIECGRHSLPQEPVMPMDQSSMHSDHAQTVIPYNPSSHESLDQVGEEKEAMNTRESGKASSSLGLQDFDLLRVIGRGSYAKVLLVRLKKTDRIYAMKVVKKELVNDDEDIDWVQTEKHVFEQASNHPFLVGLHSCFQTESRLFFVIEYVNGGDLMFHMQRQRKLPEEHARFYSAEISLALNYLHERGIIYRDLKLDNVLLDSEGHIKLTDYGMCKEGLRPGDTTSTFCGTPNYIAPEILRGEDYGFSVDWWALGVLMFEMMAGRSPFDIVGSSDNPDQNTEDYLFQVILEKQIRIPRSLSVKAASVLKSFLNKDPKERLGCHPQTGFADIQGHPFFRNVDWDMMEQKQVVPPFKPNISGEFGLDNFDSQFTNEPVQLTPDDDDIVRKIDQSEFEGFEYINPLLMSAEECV
Particulars: at 0.1 µM.

For assay [3], the target named is T1, Protein kinase C iota type (Homo sapiens). The note with it: at 1 µM.
Assay [4] deals with Protein kinase C theta type (Homo sapiens) (UniProt Q04759). The note with it: at 0.1 µM.
Chain of Protein kinase C theta type (Homo sapiens) (Q04759 whole entry, looked up): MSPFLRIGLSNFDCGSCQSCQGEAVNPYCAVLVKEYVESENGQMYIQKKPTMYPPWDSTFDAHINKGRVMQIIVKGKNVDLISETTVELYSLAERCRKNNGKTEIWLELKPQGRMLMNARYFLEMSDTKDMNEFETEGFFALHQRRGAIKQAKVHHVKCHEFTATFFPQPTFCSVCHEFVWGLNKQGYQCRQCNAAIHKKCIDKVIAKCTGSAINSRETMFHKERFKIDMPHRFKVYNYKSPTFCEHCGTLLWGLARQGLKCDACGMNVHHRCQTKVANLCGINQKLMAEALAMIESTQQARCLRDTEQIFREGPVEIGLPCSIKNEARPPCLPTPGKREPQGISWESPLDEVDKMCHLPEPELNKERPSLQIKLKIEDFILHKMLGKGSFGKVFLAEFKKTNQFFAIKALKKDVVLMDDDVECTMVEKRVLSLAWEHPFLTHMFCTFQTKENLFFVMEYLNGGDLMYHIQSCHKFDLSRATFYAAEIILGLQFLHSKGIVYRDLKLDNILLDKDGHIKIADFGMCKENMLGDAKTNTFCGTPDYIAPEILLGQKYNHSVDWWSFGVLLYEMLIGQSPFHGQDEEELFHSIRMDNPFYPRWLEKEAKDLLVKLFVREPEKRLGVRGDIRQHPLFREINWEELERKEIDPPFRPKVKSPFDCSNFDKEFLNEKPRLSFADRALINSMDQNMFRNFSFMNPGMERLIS
For assay [5] the target is unchanged. Particulars: at 1 µM.
The target of assay [6] is Protein kinase C beta type (Homo sapiens) (UniProt P05771). The note with it: at 0.1 µM.
Chain of Protein kinase C beta type (Homo sapiens) (P05771 2-671 limits assumed): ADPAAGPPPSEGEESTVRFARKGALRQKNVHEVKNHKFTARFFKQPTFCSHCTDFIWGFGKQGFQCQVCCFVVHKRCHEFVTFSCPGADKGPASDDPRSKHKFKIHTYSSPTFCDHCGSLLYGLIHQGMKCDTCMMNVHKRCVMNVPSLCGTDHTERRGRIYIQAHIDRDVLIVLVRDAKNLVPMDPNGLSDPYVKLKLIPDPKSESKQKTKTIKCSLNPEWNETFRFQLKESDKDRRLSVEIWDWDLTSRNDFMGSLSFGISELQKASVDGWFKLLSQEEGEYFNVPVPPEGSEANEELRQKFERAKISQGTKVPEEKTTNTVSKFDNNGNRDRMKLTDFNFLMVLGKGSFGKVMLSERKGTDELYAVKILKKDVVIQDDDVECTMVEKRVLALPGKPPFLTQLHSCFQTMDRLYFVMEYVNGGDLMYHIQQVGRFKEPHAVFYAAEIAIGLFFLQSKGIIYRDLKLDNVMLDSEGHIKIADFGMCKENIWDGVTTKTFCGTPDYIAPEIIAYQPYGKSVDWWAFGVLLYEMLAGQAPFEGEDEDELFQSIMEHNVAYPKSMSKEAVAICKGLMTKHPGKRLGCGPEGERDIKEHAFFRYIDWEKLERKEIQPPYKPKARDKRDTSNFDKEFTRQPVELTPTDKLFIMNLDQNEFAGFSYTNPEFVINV
Assay [7] shares this target. The note with it: at 1 µM.
Assay [8] has as its target T2, Serine/threonine-protein kinase D1 (Homo sapiens) (UniProt Q15139).
T2 sequence (whole entry): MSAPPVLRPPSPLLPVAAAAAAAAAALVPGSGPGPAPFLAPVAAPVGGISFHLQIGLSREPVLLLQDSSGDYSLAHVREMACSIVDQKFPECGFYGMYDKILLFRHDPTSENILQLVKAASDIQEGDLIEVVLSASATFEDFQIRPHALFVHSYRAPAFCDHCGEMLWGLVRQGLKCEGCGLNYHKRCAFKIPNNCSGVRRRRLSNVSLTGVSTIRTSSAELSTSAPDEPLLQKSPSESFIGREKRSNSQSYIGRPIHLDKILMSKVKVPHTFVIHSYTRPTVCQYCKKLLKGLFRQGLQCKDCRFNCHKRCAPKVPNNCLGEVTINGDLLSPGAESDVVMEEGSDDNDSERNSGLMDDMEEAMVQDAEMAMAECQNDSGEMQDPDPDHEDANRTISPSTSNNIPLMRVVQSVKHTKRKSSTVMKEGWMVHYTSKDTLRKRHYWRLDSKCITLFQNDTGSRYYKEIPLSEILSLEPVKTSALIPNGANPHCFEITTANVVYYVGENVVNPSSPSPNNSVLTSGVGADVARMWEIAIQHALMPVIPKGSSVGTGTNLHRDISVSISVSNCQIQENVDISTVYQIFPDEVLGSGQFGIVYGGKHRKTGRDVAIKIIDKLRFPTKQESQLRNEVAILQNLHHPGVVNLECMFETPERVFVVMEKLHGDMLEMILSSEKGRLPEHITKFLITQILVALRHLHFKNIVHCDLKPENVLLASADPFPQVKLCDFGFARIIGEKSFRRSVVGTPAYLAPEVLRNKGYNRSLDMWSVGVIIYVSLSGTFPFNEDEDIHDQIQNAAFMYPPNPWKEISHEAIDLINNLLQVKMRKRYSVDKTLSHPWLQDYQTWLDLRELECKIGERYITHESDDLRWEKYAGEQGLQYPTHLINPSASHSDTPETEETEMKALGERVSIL
The note with it: at 0.1 µM.

The target in assay [9] is T2, Serine/threonine-protein kinase D1 (Homo sapiens). Particulars: at 1 µM.
The target of assay [10] is T3, Serine/threonine-protein kinase D2 (Homo sapiens) (UniProt Q9BZL6).
T3 sequence (whole entry): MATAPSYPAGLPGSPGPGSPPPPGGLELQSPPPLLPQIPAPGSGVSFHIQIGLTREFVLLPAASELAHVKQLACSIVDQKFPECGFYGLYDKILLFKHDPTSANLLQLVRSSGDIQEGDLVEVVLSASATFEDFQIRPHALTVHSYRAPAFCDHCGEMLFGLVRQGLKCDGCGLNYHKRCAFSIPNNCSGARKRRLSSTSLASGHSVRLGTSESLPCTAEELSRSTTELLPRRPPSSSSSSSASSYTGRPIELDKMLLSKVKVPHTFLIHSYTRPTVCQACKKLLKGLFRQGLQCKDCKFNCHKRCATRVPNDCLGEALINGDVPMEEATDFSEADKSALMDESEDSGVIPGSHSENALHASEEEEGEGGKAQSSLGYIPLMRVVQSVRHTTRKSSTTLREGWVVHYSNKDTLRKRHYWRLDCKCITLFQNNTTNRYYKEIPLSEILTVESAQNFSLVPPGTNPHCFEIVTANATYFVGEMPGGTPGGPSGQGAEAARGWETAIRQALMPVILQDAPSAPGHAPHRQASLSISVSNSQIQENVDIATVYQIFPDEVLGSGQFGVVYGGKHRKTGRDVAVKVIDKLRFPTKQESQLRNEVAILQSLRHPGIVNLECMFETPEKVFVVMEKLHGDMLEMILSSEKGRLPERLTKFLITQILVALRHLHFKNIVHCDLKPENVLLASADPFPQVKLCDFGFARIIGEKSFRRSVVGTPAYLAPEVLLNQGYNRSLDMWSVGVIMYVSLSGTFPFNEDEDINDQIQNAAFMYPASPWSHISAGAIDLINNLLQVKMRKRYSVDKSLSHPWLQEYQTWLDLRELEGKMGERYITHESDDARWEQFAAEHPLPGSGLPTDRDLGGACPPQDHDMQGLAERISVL
Particulars: at 0.1 µM.

The target in assay [11] is T3, Serine/threonine-protein kinase D2 (Homo sapiens). Particulars: at 1 µM.
Assay [12] addresses T4, Serine/threonine-protein kinase D3 (Homo sapiens) (UniProt O94806).
T4 sequence (whole entry): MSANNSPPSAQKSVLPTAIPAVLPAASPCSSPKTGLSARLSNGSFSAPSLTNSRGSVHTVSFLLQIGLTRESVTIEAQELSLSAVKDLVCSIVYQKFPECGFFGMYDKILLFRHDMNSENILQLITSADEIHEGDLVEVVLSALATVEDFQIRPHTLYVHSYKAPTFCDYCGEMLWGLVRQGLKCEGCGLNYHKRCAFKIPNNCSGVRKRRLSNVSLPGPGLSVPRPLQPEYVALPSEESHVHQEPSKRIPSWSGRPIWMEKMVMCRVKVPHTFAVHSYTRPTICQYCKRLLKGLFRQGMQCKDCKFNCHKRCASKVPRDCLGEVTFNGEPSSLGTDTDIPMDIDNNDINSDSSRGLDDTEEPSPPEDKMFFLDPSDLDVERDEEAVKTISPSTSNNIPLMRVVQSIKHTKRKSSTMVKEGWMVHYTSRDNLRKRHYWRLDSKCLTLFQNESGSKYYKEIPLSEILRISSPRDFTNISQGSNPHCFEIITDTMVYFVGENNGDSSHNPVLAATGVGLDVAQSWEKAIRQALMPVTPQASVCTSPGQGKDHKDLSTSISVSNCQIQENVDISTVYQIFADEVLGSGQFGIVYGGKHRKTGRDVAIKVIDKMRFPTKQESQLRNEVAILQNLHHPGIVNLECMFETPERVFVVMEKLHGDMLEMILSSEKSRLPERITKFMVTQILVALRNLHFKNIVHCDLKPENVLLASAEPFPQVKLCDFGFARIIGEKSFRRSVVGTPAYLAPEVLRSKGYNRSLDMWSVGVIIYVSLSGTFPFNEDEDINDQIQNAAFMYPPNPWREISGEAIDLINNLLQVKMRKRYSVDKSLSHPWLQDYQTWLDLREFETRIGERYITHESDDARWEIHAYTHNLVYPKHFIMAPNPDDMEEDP
Particulars: at 0.1 µM.

The target in assay [13] is T4, Serine/threonine-protein kinase D3 (Homo sapiens). Particulars: at 1 µM.
For assay [14], the target named is T5, cGMP-dependent protein kinase 1 (Homo sapiens) (UniProt Q13976).
T5 sequence (whole entry): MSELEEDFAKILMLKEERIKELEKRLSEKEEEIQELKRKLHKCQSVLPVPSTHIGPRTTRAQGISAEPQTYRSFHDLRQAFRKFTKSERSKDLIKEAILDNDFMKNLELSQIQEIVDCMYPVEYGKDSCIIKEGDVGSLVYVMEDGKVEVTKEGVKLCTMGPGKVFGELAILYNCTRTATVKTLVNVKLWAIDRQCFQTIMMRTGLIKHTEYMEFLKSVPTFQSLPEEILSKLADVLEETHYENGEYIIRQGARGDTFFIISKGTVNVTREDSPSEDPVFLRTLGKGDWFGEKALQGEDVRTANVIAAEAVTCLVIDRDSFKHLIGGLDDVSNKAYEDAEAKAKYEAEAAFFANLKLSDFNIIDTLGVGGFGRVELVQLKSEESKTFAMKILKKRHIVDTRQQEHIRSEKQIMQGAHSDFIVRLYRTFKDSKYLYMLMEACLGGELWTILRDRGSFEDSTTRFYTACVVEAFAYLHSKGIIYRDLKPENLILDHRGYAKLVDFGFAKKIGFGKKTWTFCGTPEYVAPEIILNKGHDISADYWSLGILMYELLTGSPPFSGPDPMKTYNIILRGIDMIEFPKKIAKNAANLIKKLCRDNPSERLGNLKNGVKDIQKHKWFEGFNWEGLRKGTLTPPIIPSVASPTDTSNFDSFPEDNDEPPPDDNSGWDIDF
The note with it: at 0.1 µM.

Assay [15] concerns the target T5, cGMP-dependent protein kinase 1 (Homo sapiens). The note with it: at 1 µM.
Assay [16] concerns the target T6, cGMP-dependent protein kinase 2 (Homo sapiens) (UniProt Q13237).
T6 sequence (whole entry): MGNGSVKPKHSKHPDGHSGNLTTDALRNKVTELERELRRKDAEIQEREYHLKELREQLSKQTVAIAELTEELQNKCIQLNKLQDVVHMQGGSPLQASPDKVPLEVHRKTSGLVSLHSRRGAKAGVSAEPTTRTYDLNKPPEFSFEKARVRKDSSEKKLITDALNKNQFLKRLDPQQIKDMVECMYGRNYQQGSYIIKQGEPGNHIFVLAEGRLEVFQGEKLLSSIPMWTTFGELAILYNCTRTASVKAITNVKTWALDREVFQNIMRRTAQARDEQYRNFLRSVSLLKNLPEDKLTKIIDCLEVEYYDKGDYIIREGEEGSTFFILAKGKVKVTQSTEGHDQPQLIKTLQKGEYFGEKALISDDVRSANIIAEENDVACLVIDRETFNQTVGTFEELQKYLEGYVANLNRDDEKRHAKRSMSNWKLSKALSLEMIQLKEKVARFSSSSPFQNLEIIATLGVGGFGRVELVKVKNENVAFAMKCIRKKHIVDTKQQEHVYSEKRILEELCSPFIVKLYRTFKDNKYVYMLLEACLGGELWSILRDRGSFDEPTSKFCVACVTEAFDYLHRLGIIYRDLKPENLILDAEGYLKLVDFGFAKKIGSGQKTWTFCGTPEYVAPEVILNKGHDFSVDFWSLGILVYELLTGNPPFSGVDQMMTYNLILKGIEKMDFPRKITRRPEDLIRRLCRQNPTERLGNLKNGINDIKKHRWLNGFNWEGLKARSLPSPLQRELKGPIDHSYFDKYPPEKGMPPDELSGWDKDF
Particulars: at 0.1 µM.

For assay [17], the target named is T6, cGMP-dependent protein kinase 2 (Homo sapiens). The note with it: at 1 µM.
Assay [18] addresses T7, cAMP-dependent protein kinase catalytic subunit PRKX (Homo sapiens) (UniProt P51817).
T7 sequence (whole entry): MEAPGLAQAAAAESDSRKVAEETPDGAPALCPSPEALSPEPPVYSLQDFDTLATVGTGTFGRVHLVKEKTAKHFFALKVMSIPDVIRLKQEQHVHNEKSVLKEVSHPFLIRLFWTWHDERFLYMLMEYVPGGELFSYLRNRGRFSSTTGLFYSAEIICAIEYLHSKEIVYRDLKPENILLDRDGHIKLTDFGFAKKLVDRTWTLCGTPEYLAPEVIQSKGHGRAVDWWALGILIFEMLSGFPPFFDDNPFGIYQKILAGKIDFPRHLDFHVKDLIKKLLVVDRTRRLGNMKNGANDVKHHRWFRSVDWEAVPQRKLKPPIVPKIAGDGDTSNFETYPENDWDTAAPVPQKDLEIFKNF
Particulars: at 0.1 µM.

The target of assay [19] is T7, cAMP-dependent protein kinase catalytic subunit PRKX (Homo sapiens). The note with it: at 1 µM.
For assay [20], the target named is Rho-associated protein kinase 1 (Homo sapiens) (UniProt Q13464). Particulars: at 0.1 µM.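 Also: values are mean percent inhibition of ROCK1.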
Chain of Rho-associated protein kinase 1 (Homo sapiens) (Q13464 2-1354 limits assumed): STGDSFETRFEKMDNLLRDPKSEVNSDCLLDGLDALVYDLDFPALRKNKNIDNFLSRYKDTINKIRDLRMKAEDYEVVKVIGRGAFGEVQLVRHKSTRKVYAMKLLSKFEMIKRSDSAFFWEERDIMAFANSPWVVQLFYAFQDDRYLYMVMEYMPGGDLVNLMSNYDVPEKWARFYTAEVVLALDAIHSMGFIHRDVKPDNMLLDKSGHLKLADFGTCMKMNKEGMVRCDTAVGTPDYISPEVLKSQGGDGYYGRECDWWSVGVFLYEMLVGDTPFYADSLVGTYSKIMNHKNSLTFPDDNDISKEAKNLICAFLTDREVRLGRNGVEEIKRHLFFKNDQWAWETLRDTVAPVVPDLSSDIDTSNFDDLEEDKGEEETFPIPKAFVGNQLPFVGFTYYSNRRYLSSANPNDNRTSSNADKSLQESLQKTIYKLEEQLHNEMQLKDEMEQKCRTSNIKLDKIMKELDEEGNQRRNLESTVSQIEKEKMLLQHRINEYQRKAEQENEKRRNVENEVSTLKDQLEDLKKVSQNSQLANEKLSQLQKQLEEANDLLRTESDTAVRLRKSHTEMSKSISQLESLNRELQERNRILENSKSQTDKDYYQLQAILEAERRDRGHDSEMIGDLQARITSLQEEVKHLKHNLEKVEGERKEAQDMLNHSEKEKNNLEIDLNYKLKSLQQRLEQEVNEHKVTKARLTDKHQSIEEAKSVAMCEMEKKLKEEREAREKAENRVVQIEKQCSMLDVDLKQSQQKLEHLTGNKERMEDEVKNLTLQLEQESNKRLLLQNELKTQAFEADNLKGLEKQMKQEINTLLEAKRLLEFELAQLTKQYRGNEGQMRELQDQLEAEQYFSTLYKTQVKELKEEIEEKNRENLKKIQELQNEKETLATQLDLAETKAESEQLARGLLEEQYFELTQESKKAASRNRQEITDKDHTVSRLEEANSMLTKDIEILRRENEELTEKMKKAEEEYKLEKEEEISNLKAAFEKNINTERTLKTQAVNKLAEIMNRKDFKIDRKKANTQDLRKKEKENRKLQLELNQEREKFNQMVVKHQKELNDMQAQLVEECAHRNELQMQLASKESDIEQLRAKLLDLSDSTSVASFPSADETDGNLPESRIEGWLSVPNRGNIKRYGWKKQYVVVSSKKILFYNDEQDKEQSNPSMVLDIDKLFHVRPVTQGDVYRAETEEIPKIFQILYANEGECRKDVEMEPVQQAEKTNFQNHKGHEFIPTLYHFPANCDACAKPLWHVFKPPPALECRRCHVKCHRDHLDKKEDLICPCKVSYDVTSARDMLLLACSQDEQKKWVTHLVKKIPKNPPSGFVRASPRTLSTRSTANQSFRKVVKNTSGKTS

By inhibition is commonly meant the change of the read-out against control, counted positive when it falls. For the compound `CC(C)c1ccc(-c2cc(-c3c[nH]nc3-c3ccccn3)ccn2)cc1`, the inhibition in assay [1] was 1.42%; in assay [2] it was -0.37%; in assay [3], 1.12%; in assay [4], 0.13%; in assay [5], -0.28%; in [6] it was 0.43%. Further, the inhibition in assay [7] stood at 1.4%; in assay [8] it was 1.12%; in assay [9], 8.61%; in assay [10], 1.16%; in [11], 10.9%; in [12] it was 1.32%. Also, the inhibition was 5.01% in assay [13]; 2.03% in [14]; 2.34% in assay [15]; -0.11% in [16]; 2.04% in assay [17]; -0.13% in [18]. Moreover, the inhibition was -0.45% in [19] and 0.38% in assay [20].
For `COc1ccc2ncn(-c3cc(O[C@H](C)c4ccccc4C(F)(F)F)c(C(N)=O)s3)c2c1`, the inhibition in assay [1] is 3.02%; in assay [2] it was -1.03%; in assay [3] it was -0.45%; in assay [4] it was -0.16%; in [5], -0.58%; in assay [6], -0.24%. Besides, the inhibition is 0.08% in assay [7]; -0.46% in [8]; 0.62% in assay [9]; 2.18% in assay [10]; 1.77% in [11]; -0.52% in assay [12]. For the same compound, the inhibition in assay [13] is 0.07%; in [14], 0.03%; in assay [15], 1.49%; in assay [16] it was 0.1%; in [17], 0.7%; in [18], -0.2%. Also, the inhibition in [19] is -0.15%; in [20], 0.72%.
